Compound activity deposited in PubChem by National Center for Advancing Translational Sciences (NCATS).
Pf Dd2 inh: qHTS Primary assay for Inhibitors of Plasmodium falciparum Dd2 growth in vitro; 120,000 tested, 4.3% active; P. falciparum Dd2 growth, SYBR Green, 72 h; Potency, µM (doses to about 28.9 µM), inactives show at the top dose activity, negative = inhibition, usual class: inhibitors; active = well fitted inhibition curve with a large enough effect;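 also: plate controls were DMSO vehicle for no effect and reference drug for full effect; nearly all actives have a fitted effect of over 65% in size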
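Readout: SYBR Green fluorescence, 485 nm excitation, 535 nm emission, after ~16 h lysis at 37C. Before that, Dd2-infected red cells (2.5% hematocrit) grew 72 h with compound, 29 uM top final concentration.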
* hit, by the source's call; i = inactive; [ ] = remark or other dose. This is one part of a sample in which hits are shown more often than they occur. Potency is read from the fitted curve at half-maximal effect.

SMILES	Pf Dd2 inh
Cc1ccc(-c2nnc(C3CN(C(=O)c4ccn[nH]4)CC34CCOCC4)o2)cc1 (stereo not drawn)	i
Cc1ccc(-n2c(C3CCN(C(=O)c4cccc(C)c4)CC3)n[nH]c2=O)cc1	-2%
CCC1(C(=O)NC2CCCCCC2)CCCCC(=O)N1 (stereo not drawn)	6%
COC(=O)[C@@H]1Cc2ncn(C)c2CN1C(=O)c1ccc(F)cc1	5%[44.1 µM]
CCOC(=O)N1CCN(C(C(=O)O)c2ccc(OC)nc2OC)CC1 (stereo not drawn)	-5%
CCn1cc(CNCc2ccc(OCC(O)CN3CCSCC3)c(OC)c2)cn1 (stereo not drawn)	-4%
COc1ccc(C(=O)N2CCC3(CC2)OC(=O)N(Cc2cccnc2)C3(C)c2ccccc2)cn1 (stereo not drawn)	-1%
CCOc1ccc(C(=O)NCC(c2ccc3c(c2)OCO3)N2CCN(c3ccc(F)cc3)CC2)cc1 (stereo not drawn)	11µM*
O=C(C1CCCC1)N1CCC(n2cc(-c3nc(-c4ccccc4)no3)nn2)CC1	229%
CN(C(=O)CSc1nc2ccc(NC(=O)c3ccccc3F)cc2s1)c1ccccc1	-24%
CCCc1noc(-c2cccn3c(CNC(=O)c4cccc(F)c4)nnc23)n1	-8%
Cc1ccc(NC(=O)N(C)CC2CCOCC2)cc1F	-23%
CCC(C(=O)Nc1ccc(C(C)=O)cc1)n1cnc2nc3c(cc2c1=O)CCCC3 (stereo not drawn)	10µM*
O=C(O)C[C@@H]1CCN(C(=O)C2CC2)C[C@@H]1CCN1CCC(n2c(=O)[nH]c3ccccc32)CC1	33%
CS(=O)(=O)N(C1CCOCC1)C1CN(C(=O)c2ccccn2)C1	12%
FC(F)(F)c1cccc(Nc2ncc(-c3cccnc3)c3c2OCC3)c1	8.9µM*
COCC(=O)N1C[C@@H]2CCCN3CCC[C@@H]([C@H]23)[C@H]1CCCC(=O)N1CCOCC1	11%
CN(Cc1ccc(-c2ccccc2)cc1)Cc1cccc(F)c1	-11%[44.1 µM]
Cc1ccc(C(=O)NC2CCN(c3cc(-c4ccc(F)cc4)[nH]n3)CC2)cc1C	i
O=C1CCC2(CCNCC2)CCN1	18%
CC(c1cccs1)N(C)CC1CCCCC1 (stereo not drawn)	11%[44.1 µM]
CO[C@@H]1CO[C@H]2[C@@H]1OC[C@@H]2NC(=S)Nc1ccc(Cl)cc1	24%[44.1 µM]
O=C(NC1CC1)c1ccccc1OC1CN(Cc2ccc(F)cc2)C1	-20%
CC(C)c1ccc(OCC(=O)NCC(c2ccc(Cl)cc2)N2CCOCC2)cc1 (stereo not drawn)	10µM*
CCC(C)NC(=O)C(NC(=O)c1ccc(C)cc1)C1CCN(C(=O)c2cccc(F)c2)CC1 (stereo not drawn)	10µM*
SMILES	Pf Dd2 inh
CCc1ccc(S(=O)(=O)c2cn(C)c3cc(N4CCCC4)c(F)cc3c2=O)cc1	-10%
COC(=O)[C@@H]1Cc2c([nH]c3ccccc23)[C@H]2C[C@@H](NCCNC(C)=O)C[C@@H](c3ccc(C)cc3)N21	i
CCOC(=O)c1c(C)oc2nc(C)nc(NCCc3ccc(C)cc3)c12	-10%
COc1ccc(CNC(=O)CC[C@@H]2CNC(=O)[C@@H]3C[C@H](NCc4ccccn4)CN23)cc1	17%
O=C1[C@@H]2C[C@@H](CN2Cc2cccc(Cl)c2)Oc2ccccc2N1CC1CC1	-11%[44.1 µM]
Cc1cccc(C(=O)N2CCc3c(nc(-c4ccncc4)nc3N(C)C)C2)c1	-19%
CCOC(=O)c1ccc(N2C(=O)c3n[nH]c(-c4cccs4)c3C2c2ccc(C(C)C)cc2)cc1 (stereo not drawn)	-2%
Cc1cc(C)cc(Oc2coc3c(CN4CCN(C)CC4)c(O)ccc3c2=O)c1	i
N#Cc1cccc(-c2cn3c(n2)N(C(=O)c2ccncc2)CCC3)c1	i
CC1=C[C@@H](CNS(=O)(=O)c2cccc(C#N)c2)[C@H](C(C)C)C[C@H]1CC(=O)NCc1cccnc1	-4%
CC(C)CNC(=O)c1cc(C2CC2)nc2c1c(C1CCCN1)nn2-c1ccccc1 (stereo not drawn)	4.5µM*
CCCc1cc(C(=O)N2CCC3(CC2)CC(=O)N(CCCOC)C3)n(C)n1	2%
Cc1cc(Cn2cc3c4c(cccc42)[C@H](CC(C)C)N[C@H](C(=O)NCc2ccccn2)C3)no1	13µM*
COc1cccc(N2CCN(c3nc4ccc(C(=O)c5ccccc5)cc4n4c(C)nnc34)CC2)c1	6.3µM*
COCCOc1cc(=O)n2c(c1C(=O)NC1CCCCCC1)CCOCC2	i
COc1cc(CNC(=O)[C@H]2CCC[C@H]2NC(=O)c2cnc(C)cn2)cc(OC)c1	-6%
Cn1cncc1-c1nnc([C@H]2CCN(Cc3cccc(C#N)c3)C2)o1	-9%[44.1 µM]
O=C(Cc1ccsc1)N1CCC2(CC1)CC(N(Cc1ccccc1)C1CC1)CCO2 (stereo not drawn)	-9%
CC(C)(Oc1nn(CC2CC2)c2ccc(CN3CCCC3)cc12)C(=O)NCC(F)(F)F	13µM*
CN(C)CCNC(=O)c1ccc(-c2ccc(N3CCCCCC3)nc2)cc1	-15%
COc1ccc(C(=O)N2CCCC2C(=O)Nc2ccccc2Oc2cccnc2)o1 (stereo not drawn)	-9%
CCc1nc2c(c(-c3ccc(Cl)cc3)n1)CN(C(=O)c1ccc(F)cc1)CC2	-4%
Cc1ccccc1C(=O)Nc1sc2c(c1C(=O)O)CCC(C(C)(C)C)C2 (stereo not drawn)	-27%
O=C1COc2ccc(-c3ccc4c(c3)OCO4)nc2CN1Cc1ccc(F)cc1	-13%[44.1 µM]
O=C(c1cccc(Cl)c1)N1CCC2(CC1)CC(O)CCO2 (stereo not drawn)	-5%
SMILES	Pf Dd2 inh
COc1cc2c(cc1OC)C(CNC(=O)c1cccs1)N(C(=O)Nc1ccc(C)cc1)CC2 (stereo not drawn)	-3%
O=C(NCc1cccc2ccccc12)C1(c2ccc(Cl)cc2)CCOCC1	-2%
COCCc1nncn1C1CCN(S(=O)(=O)c2ccc(C)c(F)c2)CC1	i
COc1ccc(C2=CC(c3ccc(N(C)C)cc3)n3nnnc3N2)cc1 (stereo not drawn)	83%
Fc1cccc(-c2cnc(Nc3cncnc3)c3c2CCO3)c1	-27%[44.1 µM]
COc1ccc(CCC(=O)N2CCCN(c3cc(-c4ccc(Br)cc4)[nH]n3)CC2)cc1	-8%
Cc1ccc(N2C(=O)N(Cc3cc(=O)n4ccccc4n3)c3ccccc3S2(=O)=O)cc1Cl	10µM*
COCCN(CCOC)CC[C@@H]1CC[C@H](O)[C@@H](C(=O)N2CCOCC2)O1	4%[44.1 µM]
COc1cccc(N2C(=O)NC(=NC3CCCC3)C23CCN(Cc2cccn2C)C3)c1 (stereo not drawn)	10µM*
CCc1ccc(C(=O)N2C[C@@H](COC)[C@H](c3nc(COC)no3)C2)cc1	i
COc1cccc(N2C(=O)NC(=NC3CCCC3)C23CCCN(C(=O)c2ccc(C)cc2)C3)c1 (stereo not drawn)	20%
COc1ccc(Cl)cc1NS(=O)(=O)c1cc(Br)cc2c1N(C(=O)C1CC1)CC2	11%
Cc1oc2c(c1C(=O)NCCc1ccncc1)CN(C)CC2	-19%
O=C1Nc2ccc(-c3ccco3)cc2C(=O)N2CCN(C(=O)NC3CCCCC3)C[C@H]12	i
COc1ccccc1OC(C)C(=O)NCC1(N2CCOCC2)CCCCC1 (stereo not drawn)	i
COc1ccc(-c2nn(-c3ccccc3)cc2CN2CCCC(C)(O)C2)c(F)c1 (stereo not drawn)	i
CN1CC(=O)N(c2ccc(Cl)cc2)Cc2c(NCc3cccs3)ncnc21	i
CC(=O)N1C[C@@H](CO)[C@H](NC(=O)c2ccccc2)C1	-4%
Cc1cccc(CN2CCN(Cc3nc(-c4cccs4)oc3C)CC2CCO)n1 (stereo not drawn)	11µM*
COc1ccc(CC(=O)N2C[C@H](c3nc(-c4cccnc4)no3)[C@@H](C)C2)cc1	i
O=C1NCCN1C1CCN(Cc2ccc(C(F)(F)F)cc2)CC1	0%
